The target of the first assay is RELARELA (p65 homodimer) (Homo sapiens, UniProt Q04206 1-307). Put plainly: protein binding microarray; high values mean tight binding. To be noted: dsDNA, one strand shown.
Sequence of RELARELA (p65 homodimer) (Q04206 1-307): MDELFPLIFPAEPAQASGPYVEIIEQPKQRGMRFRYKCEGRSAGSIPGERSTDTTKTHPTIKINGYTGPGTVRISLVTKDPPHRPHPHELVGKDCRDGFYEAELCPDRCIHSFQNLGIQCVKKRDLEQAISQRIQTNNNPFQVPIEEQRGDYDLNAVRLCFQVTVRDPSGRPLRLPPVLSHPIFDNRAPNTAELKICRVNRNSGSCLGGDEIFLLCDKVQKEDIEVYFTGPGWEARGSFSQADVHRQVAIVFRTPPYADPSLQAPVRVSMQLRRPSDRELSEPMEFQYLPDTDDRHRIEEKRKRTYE
GGAAACCTCCT yielded a binding signal of 0.339 z-score.
In the case of AGATACATCCC, the binding signal was -0.0343 z-score.
The same measure, in the same setting: for AGATTACCCCC the value was 0.372 z-score; for CGGATCTTCCT, 0.45 z-score.
Still for that read-out and setting: for CGATGTCTCCT the value was -0.49 z-score.
For CGATAGCTCCT, the binding signal is -0.609 z-score.
Same read-out and setting: for CGATTAATCCC the value was 0.0967 z-score.
Same read-out and setting: for AGGATGTTCCC the value was 0.975 z-score.
AGGATCACCCT registered a binding signal of -0.477 z-score.
Regarding GGGAATCTCCT, the binding signal was found to be 2.57 z-score.
CGAGTCTTCCC: the binding signal turned out to be 0.331 z-score.
Sequence AGAATGCTCCC came in with a binding signal of -0.506 z-score.
Regarding GGAGAAGTCCT, the binding signal is 0.391 z-score.
Still for that read-out and setting: for AAATTGCTCCT the value was -0.35 z-score; for AAAGGTCCCCT, -0.0302 z-score.
Same read-out and setting: for CGGAATCCCCT the value was 2.17 z-score; for AAAGTTACCCT, -0.188 z-score; for CAGAACCTCCT, -0.658 z-score.
Still for that read-out and setting: for GAGTTGTTCCC the value was 0.34 z-score.
Take AAGAAAGCCCT: the binding signal is -0.308 z-score.
In turn, GAGAGATTCCC returned a binding signal of 1.47 z-score.
On the same count and under the same terms, for GAATTTGTCCC the value was 1.3 z-score.
Still for that read-out and setting: for CGGAAATTCCC the value was 4.22 z-score.
Sequence GAATATATCCC yielded a binding signal of 0.0475 z-score.
On the same count and under the same terms, for GAAGTCTTCCC the value was 0.246 z-score; for AGGTTCGCCCT, -0.645 z-score; for GAAAAAACCCC, 2.27 z-score.
As to CGGGTATCCCC, the binding signal was 1.9 z-score.
For AGAGTGTCCCT, the binding signal was 0.267 z-score.
The same measure, in the same setting: for GGGTACCTCCC the value was -0.276 z-score.
With GAAAACCCCCT, the binding signal worked out at 1.83 z-score.
Still for that read-out and setting: for CGGGGCATCCT the value was -0.458 z-score; for GAGATTGCCCC, 0.817 z-score.
Same read-out and setting: for CGGAACACCCT the value was -0.222 z-score.
Same read-out and setting: for AGATAAGTCCC the value was 0.485 z-score; for CGAGTGGTCCC, -0.301 z-score; for AAGGTAGCCCC, -0.468 z-score.
Consider GAGTGCGCCCC, for which the binding signal is -0.402 z-score.

The target in the next assay is p50p50 homodimer (Homo sapiens, UniProt P19838 7-356). Described as above. As to conditions: dsDNA, one strand shown.
Sequence of p50p50 homodimer (P19838 7-356): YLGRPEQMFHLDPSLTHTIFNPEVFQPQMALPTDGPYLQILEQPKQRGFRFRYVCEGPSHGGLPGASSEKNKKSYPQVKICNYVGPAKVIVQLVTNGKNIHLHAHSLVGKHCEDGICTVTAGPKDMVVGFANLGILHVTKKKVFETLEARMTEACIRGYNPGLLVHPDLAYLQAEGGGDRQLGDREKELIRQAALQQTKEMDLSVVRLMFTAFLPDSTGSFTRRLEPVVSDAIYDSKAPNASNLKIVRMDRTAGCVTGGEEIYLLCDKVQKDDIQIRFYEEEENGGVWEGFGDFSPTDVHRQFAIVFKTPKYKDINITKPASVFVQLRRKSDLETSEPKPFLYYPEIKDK
Sequence GGAAACCTCCT gave a binding signal of -1.26 z-score.
The same measure, in the same setting: for AGATACATCCC the value was -0.79 z-score; for AGATTACCCCC, 1.19 z-score.
The sequence CGGATCTTCCT gave a binding signal of -1.67 z-score.
As to CGATGTCTCCT, the binding signal was -1.36 z-score.
On the same count and under the same terms, for CGATAGCTCCT the value was -1.63 z-score; for CGATTAATCCC, -0.315 z-score.
Sequence AGGATGTTCCC came in with a binding signal of -0.225 z-score.
AGGATCACCCT: the binding signal was -0.136 z-score.
Same read-out and setting: for GGGAATCTCCT the value was 0.441 z-score; for CGAGTCTTCCC, -0.565 z-score.
Still for that read-out and setting: for AGAATGCTCCC the value was -0.551 z-score; for GGAGAAGTCCT, -0.831 z-score.
In turn, AAATTGCTCCT showed a binding signal of -1.61 z-score.
In the case of AAAGGTCCCCT, the binding signal worked out at 1.09 z-score.
The same measure, in the same setting: for CGGAATCCCCT the value was 1.6 z-score.
Sequence AAAGTTACCCT had a binding signal of 0.663 z-score.
Still for that read-out and setting: for CAGAACCTCCT the value was -1.31 z-score; for GAGTTGTTCCC, -0.415 z-score.
The same measure, in the same setting: for AAGAAAGCCCT the value was -0.8 z-score; for GAGAGATTCCC, 0.649 z-score; for GAATTTGTCCC, 0.832 z-score.
The sequence CGGAAATTCCC returned a binding signal of 1.06 z-score.
Still for that read-out and setting: for GAATATATCCC the value was -0.184 z-score; for GAAGTCTTCCC, -0.511 z-score.
Still for that read-out and setting: for AGGTTCGCCCT the value was -1.28 z-score; for GAAAAAACCCC, 1.19 z-score; for CGGGTATCCCC, 0.854 z-score.
Still for that read-out and setting: for AGAGTGTCCCT the value was 0.607 z-score.
In turn, GGGTACCTCCC returned a binding signal of 0.39 z-score.
For the sequence GAAAACCCCCT, the binding signal is 1.6 z-score.
With CGGGGCATCCT, the binding signal came out at 0.212 z-score.
As for GAGATTGCCCC, the binding signal worked out at 0.318 z-score.
Still for that read-out and setting: for CGGAACACCCT the value was -0.182 z-score.
The same measure, in the same setting: for AGATAAGTCCC the value was 1.11 z-score.
On the same count and under the same terms, for CGAGTGGTCCC the value was -0.0725 z-score; for AAGGTAGCCCC, 0.424 z-score; for GAGTGCGCCCC, -0.17 z-score.

These data come from publication PMC3218832.
